A selection: hits, their analogues and other compounds. The true share with any hit is near 8.9%.
DRD3 agonist = agonists of human D3 dopamine receptor | P35462 | D3R DiscoveRx beta-arrestin cells, luminescence, 90 min | max activation, % | 410,000 tested, 0.58% active | AID 652048; in the data active means max activation above about 30%; further: 0% is about no effect
Target sequence (P35462 whole entry, looked up): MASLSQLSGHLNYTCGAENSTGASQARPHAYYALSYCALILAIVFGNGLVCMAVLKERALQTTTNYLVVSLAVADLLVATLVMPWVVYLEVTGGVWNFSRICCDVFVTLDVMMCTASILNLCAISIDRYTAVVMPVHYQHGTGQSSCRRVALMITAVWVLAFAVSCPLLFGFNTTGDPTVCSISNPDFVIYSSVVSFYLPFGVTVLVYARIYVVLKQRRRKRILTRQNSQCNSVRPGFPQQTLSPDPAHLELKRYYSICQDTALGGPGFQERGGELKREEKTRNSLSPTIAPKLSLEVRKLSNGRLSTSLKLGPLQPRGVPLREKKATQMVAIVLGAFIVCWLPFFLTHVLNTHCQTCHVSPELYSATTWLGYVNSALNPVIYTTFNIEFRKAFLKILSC
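Cells at 1500/well, incubated overnight, then treated with pinned compounds (dopamine as control) for 90 min at 37 degrees C. DiscoveRx reagent added for 30 - 60 minutes at room temperature; luminescence read.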
DRD3 antagonist = antagonists of human D3 dopamine receptor. max response, negative = inhibition, %. D3R cells, DiscoveRx beta-arrestin luminescence, antagonist mode; stronger effect = lower value. 360,000 tested, 2.5% active. P35462; in the data active means max response below about -50%; inconclusive means no clear call, values can overlap the other calls; further: on the % scale 0 is the no-effect control and ±100 the full control effect
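Cells expressing the human receptor were seeded at 1500 cells/well, incubated overnight at 37 degrees C in 5% CO2, then exposed to library compounds with dopamine controls for 90 minutes at 37 degrees C before luminescent detection.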
MCF10A rerep = induces DNA re-replication in MCF 10a normal breast cells; MCF 10A DNA re-replication, Hoechst nuclear intensity, 48 h; Potency, µM (top dose mostly 46.1 µM), for inactives: top-dose activity, positive = re-replication, hits mostly activators; 350,000 tested, 2.9% active; further: potency means the concentration at half of the fitted maximal effect; % of control where 0% means no effect; nearly all actives have a fitted effect of over 50% in size
SW480 rerep = inducers of DNA re-replication in SW480 colon cancer cells; SW480 DNA re-replication, Hoechst DNA content imaging, 48 h; Potency, µM (doses to about 46.1 µM), for inactives: at the highest dose re-replication activation, actives largely listed as activators; 340,000 tested, 1.8% active; further: potency means the concentration at half of the fitted maximal effect; % of control where 0% means no effect; nearly all actives have a fitted effect of over 55% in size
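Image-based read-out: total Hoechst fluorescence of nuclei (405 nm excitation, 500-530 nm emission), with hits raising the fraction of high-intensity nuclei. SW480 colon cells incubated 48 hr with compounds at 37 C.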
KB-V1 cytotox = kills drug-selected multidrug resistant KB-V1 cells. KB-V1 MDR cells viability, CellTiter-Glo, 72 h. Potency, µM (top dose mostly 46.1 µM), hits mostly cytotoxic. 400,000 tested, 3.4% active; further: potency means the concentration at half of the fitted maximal effect; on the % scale 0 is the no-effect control and ±100 the full control effect; nearly all actives have a fitted effect of over 60% in size
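Following 72 h at 37 degrees C with compound, KB-V1 cell viability was read by CellTiter-Glo luminescence, medium being phenol-red-free DMEM plus 10% FBS; concentration-response parameters came from normalized, curve-fitted qHTS data.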
KB-3-1 tox = kills parental KB-3-1 adenocarcinoma cells; KB-3-1 viability, CellTiter-Glo ATP luminescence, 72 h; 400,000 tested, 1.4% active; Potency, µM (doses to about 46.1 µM), hits mostly cytotoxic; further: potency means the concentration at half of the fitted maximal effect; on the % scale 0 is the no-effect control and ±100 the full control effect; nearly all actives have a fitted effect of over 60% in size
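Parental KB-3-1 viability, qHTS format: 72 h compound exposure, 37 °C; CellTiter-Glo; media-only wells and DMSO plates as controls; concentration-effect fits on corrected data.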
Numbers without * were called inactive; [ ] = another dose, or the depositor's remark. Unless noted, the call rests on the fitted dose curve; in most records, active means well fitted curve in the direction sought with a large enough effect; inconclusive means small, poorly fitted or top-dose-only effect, or another doubt; inactive means no such curve, though single readings can be large; an effect the other way counts as inactive or inconclusive.

For O=C1C(C2=NC(C(=O)O)C3C(=O)N(c4ccccc4)C(=O)C23)=C(O)c2ccccc21 (stereo not drawn) the results were DRD3 agonist -4, DRD3 antagonist -28, MCF10A rerep 4%, SW480 rerep 0%, KB-V1 cytotox inactive and KB-3-1 tox inactive.
For Cc1onc(-c2c(F)cccc2Cl)c1C(=O)Nc1cccc2nsnc12 the results were DRD3 agonist 9, DRD3 antagonist -22, MCF10A rerep inconclusive, SW480 rerep 16µM*, KB-V1 cytotox 18µM* and KB-3-1 tox 18µM*.
For O=C1Nc2cc(C(=O)NCCCN3CCCC3)ccc2S/C1=C/c1ccccc1F the results were DRD3 agonist -21, DRD3 antagonist -22, MCF10A rerep inconclusive, SW480 rerep 18µM*, KB-V1 cytotox inactive and KB-3-1 tox inactive.
For CCOC(=O)c1cc(-c2ccc(OC)cc2)n(CCC(=O)Nc2ccc(OC)cc2OC)c1C the results were DRD3 agonist 11.
`CCOc1ccccc1NC(=O)CC1Nc2ccccc2NC1=O` (stereo not drawn) gave DRD3 agonist -3, DRD3 antagonist 0, MCF10A rerep inconclusive, SW480 rerep 4%, KB-V1 cytotox inactive and KB-3-1 tox inactive.
For O=C(C[n+]1cccc2cc(Cl)ccc21)c1ccc2ccccc2c1 the results were KB-V1 cytotox inactive and KB-3-1 tox inconclusive.
CC(C)n1cc(CN2CCCC(C(=O)Nc3cccc(-c4cc5ccccc5[nH]4)c3)C2)cn1 (stereo not drawn) was read as DRD3 agonist -27, DRD3 antagonist -21, MCF10A rerep 16µM*, SW480 rerep inconclusive, KB-V1 cytotox inconclusive and KB-3-1 tox inconclusive.
CCOCCCNC(=S)N1CCN(c2nc(-c3ccccc3)cs2)CC1 was read as DRD3 agonist -1, DRD3 antagonist 4, MCF10A rerep inconclusive, SW480 rerep 0%, KB-V1 cytotox inconclusive and KB-3-1 tox inactive.
`COc1ccccc1/C=C/C(=O)OCC(=O)NCc1ccco1` gave DRD3 agonist -10, DRD3 antagonist 38, MCF10A rerep 2%, SW480 rerep -5%, KB-V1 cytotox inactive and KB-3-1 tox inactive.
For O=C(c1cccn2c(=O)c3cc(Cl)ccc3nc12)N1CCN(c2ccccc2F)CC1 the results were DRD3 agonist 9, KB-V1 cytotox inactive and KB-3-1 tox inactive.
`CC(C)C1C(=O)N(Cc2cn(CC3CCCCC3)nn2)CCS(=O)(=O)N1Cc1ccc(-c2ccc(F)nc2)cc1` (stereo not drawn) gave DRD3 agonist 1, DRD3 antagonist -4, KB-V1 cytotox inconclusive and KB-3-1 tox 16µM*.
`COc1ccc(C)cc1NC(=O)CSc1nc2scc(C)c2c(=O)[nH]1` gave DRD3 agonist 0, DRD3 antagonist -4, MCF10A rerep 18µM*, SW480 rerep inconclusive, KB-V1 cytotox inactive and KB-3-1 tox inactive.
For N#CC1c2ccccc2-c2ccccc2N1C(=O)c1ccccc1 (stereo not drawn) the results were DRD3 agonist 2, DRD3 antagonist -2, KB-V1 cytotox 15µM* and KB-3-1 tox inconclusive.
Cc1c(-c2n[nH]c(=S)n2-c2ccc(Br)cc2)nnn1-c1ccc(Cl)cc1 was read as DRD3 agonist -6, DRD3 antagonist -12, MCF10A rerep inconclusive, SW480 rerep -8%, KB-V1 cytotox inactive and KB-3-1 tox inactive.
For Cc1cc(C)cc(NC(=O)C2CCC(CNS(=O)(=O)c3ccc4c(c3)C(C)(C)C(=O)N4C)CC2)c1 (stereo not drawn) the results were DRD3 agonist 0, KB-V1 cytotox inactive and KB-3-1 tox 18µM*.
Screening Cc1cccc(NC(=O)C[n+]2ccc(N(C)C)cc2)c1 returned DRD3 agonist -12, DRD3 antagonist -10, MCF10A rerep inconclusive, SW480 rerep 3%, KB-V1 cytotox inactive and KB-3-1 tox 13µM*.
OCCNCc1c(OCc2ccc(Cl)cc2)ccc2ccccc12 was read as DRD3 agonist -14, DRD3 antagonist inconclusive, MCF10A rerep inconclusive, SW480 rerep inconclusive, KB-V1 cytotox inconclusive and KB-3-1 tox inactive.
For Cc1cn([C@H]2C[C@H](O)[C@@H](CNCc3ccc(-c4cc(Cl)ccc4C(F)(F)F)o3)O2)c(=O)[nH]c1=O the results were DRD3 agonist -17, DRD3 antagonist -75*, KB-V1 cytotox inactive and KB-3-1 tox inactive.
Screening COc1ccc(C)cc1NC(=O)NC1CCN(Cc2ccccc2)CC1 returned DRD3 agonist -25, DRD3 antagonist -83*, MCF10A rerep 12%, SW480 rerep 7%, KB-V1 cytotox inactive and KB-3-1 tox inactive.
For O=C(Cn1c(=O)oc2cc(S(=O)(=O)N3CCCCC3)ccc21)NCc1ccc(Cl)cc1 the results were DRD3 agonist 2, KB-V1 cytotox inconclusive and KB-3-1 tox inconclusive.
Cc1nc(COC(=O)c2ccc(CO)cc2)cs1 was read as DRD3 agonist -10, DRD3 antagonist 9, MCF10A rerep 2%, SW480 rerep 2%, KB-V1 cytotox inactive and KB-3-1 tox inactive.
Screening O=C1NC(=O)/C(=C/c2cc3c(cc2Br)OCO3)S1 returned DRD3 agonist 6, DRD3 antagonist -13, MCF10A rerep 3%, SW480 rerep 22%, KB-V1 cytotox inactive and KB-3-1 tox inactive.
Screening CCOC(=O)CSc1nc(C)cc(=O)[nH]1 returned DRD3 agonist -3, DRD3 antagonist 22, MCF10A rerep -1%, SW480 rerep -5%, KB-V1 cytotox inactive and KB-3-1 tox inactive.

Screening data from PubChem.
